From PubChem BioAssay AID1159580 (chemical genetic matrix, 2015)
The campaign covered roughly 5,500 compounds. About 2,000 (36%) were called active. Not shown: some 18% with an inconclusive outcome. No stated cut-off is given here; in the data, active means normalized growth mostly below about 0.91 (no sharp cut-off); inconclusive means no clear call, values can overlap the other calls; inactive means mostly above about 0.92. This is one part of the list.

Assay: chemical genetic growth profiling, strain panel (AID 1159580);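 further: tested at 20 µM; growth read once vehicle control cultures reached saturation at 30 °C; 1 = growth at the plate median or of vehicle wells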
Conditions: S. cerevisiae deletion strains, growth OD
[1] = locus YAL040C, strain CLN3, stronger effect = lower value
[2] = locus YCL061C, strain MRC1 (second series), stronger effect = lower value
[3] = locus YDR363W, strain ESC2, stronger effect = lower value
[4] = locus YER002W, strain NOP16, stronger effect = lower value
[5] = locus YGR229C, strain SMI1, stronger effect = lower value
[6] = locus YNL153C, strain GIM3, stronger effect = lower value
[7] = locus YNL175C, strain NOP13, stronger effect = lower value
[8] = locus YNL197C, strain WHI3, stronger effect = lower value
[9] = locus YNL224C, strain SQS1, stronger effect = lower value
[10] = locus YOR083W, strain WHI5 (second series), stronger effect = lower value
[11] = locus YPL241C, strain CIN2, stronger effect = lower value

Measured: normalized growth

CCc1c(C(=O)OC)ncc2[nH]c3cc(OC)c(OC)cc3c12
inactive: [1] 0.994 | [2] 0.994 | locus YDR150W, strain NUM1, stronger effect = lower value 0.995 | [3] 1 | [4] 0.99 | [5] 1.05 | locus YJR075W, strain HOC1, stronger effect = lower value 0.99 | locus YMR307W, strain GAS1, stronger effect = lower value 1.01 | [6] 0.984 | [7] 0.998 | [8] 0.992 | [9] 1.02 | [10] 1 | [11] 0.999

CNCC[C@@H](Oc1ccccc1)c1ccccc1
inactive: locus YAL021C, strain ccr4, stronger effect = lower value 0.976 | locus YAL026C, strain drs2, stronger effect = lower value 0.961 | locus YAL030W, strain snc1, stronger effect = lower value 0.947 | locus YBL061C, strain skt5, stronger effect = lower value 0.98 | locus YBR009C, strain hhf1, stronger effect = lower value 0.974 | locus YBR023C, strain chs3, stronger effect = lower value 0.979 | locus YBR171W, strain sec66, stronger effect = lower value 0.979 | locus YBR231C, strain swc5, stronger effect = lower value 0.984 | locus YBR279W, strain paf1, stronger effect = lower value 0.982 | locus YCL011C, strain gbp2, stronger effect = lower value 0.975 | locus YCL016C, strain dcc1, stronger effect = lower value 0.979 | locus YCL061C, strain MRC1, stronger effect = lower value 0.982 | locus YCL069W, strain vba3, stronger effect = lower value 0.978 | locus YCR088W, strain abp1, stronger effect = lower value 0.983 | locus YDL005C, strain med2, stronger effect = lower value 0.983 | locus YDL040C, strain nat1, stronger effect = lower value 0.988 | locus YDR001C, strain nth1, stronger effect = lower value 0.974 | locus YDR069C, strain doa4, stronger effect = lower value 0.965 | locus YDR137W, strain rgp1, stronger effect = lower value 1.02 | locus YDR159W, strain sac3, stronger effect = lower value 0.944 | locus YDR195W, strain ref2 0.972 | locus YDR297W, strain sur2, stronger effect = lower value 0.98 | locus YDR334W, strain swr1, stronger effect = lower value 0.951 | locus YDR335W, strain msn5, stronger effect = lower value 0.965 | locus YDR392W, strain spt3, stronger effect = lower value 0.975 | locus YEL003W, strain gim4, stronger effect = lower value 0.973 | locus YEL037C, strain rad23, stronger effect = lower value 0.988 | locus YEL061C, strain CIN8 (second series), stronger effect = lower value 0.988 | locus YER015W, strain faa2, stronger effect = lower value 0.961 | locus YER016W, strain bim1, stronger effect = lower value 0.978 | locus YER111C, strain swi4, stronger effect = lower value 0.981 | locus YER155C, strain BEM2 (second series), stronger effect = lower value 0.978 | locus YFR010W, strain ubp6, stronger effect = lower value 0.964 | locus YGL167C, strain pmr1, stronger effect = lower value 0.977 | locus YGL173C, strain kem1, stronger effect = lower value 0.954 | locus YGL227W, strain vid30, stronger effect = lower value 0.97 | locus YGL240W, strain doc1, stronger effect = lower value 0.96 | locus YGL253W, strain hxk2, stronger effect = lower value 0.984 | locus YHR013C, strain ard1, stronger effect = lower value 0.973 | locus YHR027C, strain rpn1, stronger effect = lower value 0.946 | locus YHR030C, strain SLT2, stronger effect = lower value 1.01 | locus YHR079C, strain IRE1, stronger effect = lower value 0.995 | locus YHR142W, strain chs7, stronger effect = lower value 0.973 | locus YJL092W, strain hpr5, stronger effect = lower value 0.984 | locus YJL095W, strain BCK1 (second series), stronger effect = lower value 0.971 | locus YJL095W, strain BCK1, stronger effect = lower value 0.996 | locus YJL115W, strain asf1, stronger effect = lower value 0.957 | locus YJL129C, strain trk1, stronger effect = lower value 0.99 | locus YJL154C, strain vps35, stronger effect = lower value 0.97 | locus YJL164C, strain tpk1, stronger effect = lower value 0.987 | locus YJL166W, strain qcr8, stronger effect = lower value 0.976 | locus YJL187C, strain SWE1, stronger effect = lower value 0.98 | locus YJR066W, strain TOR1, stronger effect = lower value 0.946 | locus YKL160W, strain elf1, stronger effect = lower value 0.989 | locus YKR026C, strain gcn3, stronger effect = lower value 0.977 | locus YKR091W, strain srl3, stronger effect = lower value 0.988 | locus YLL001W, strain dnm1, stronger effect = lower value 0.988 | locus YLL026W, stronger effect = lower value 0.97 | locus YLL041C, strain sdh2, stronger effect = lower value 0.968 | locus YLR027C, strain aat2, stronger effect = lower value 0.962 | locus YLR113W, strain HOG1, stronger effect = lower value 0.965 | locus YLR221C, strain rsa3, stronger effect = lower value 0.976 | locus YLR258W, strain gsy2, stronger effect = lower value 0.981 | locus YLR262C, strain YPT6 (second series), stronger effect = lower value 0.982 | locus YLR320W, strain mms22, stronger effect = lower value 0.989 | locus YLR342W, strain FKS1, stronger effect = lower value 0.976 | locus YLR357W, strain rsc2, stronger effect = lower value 1.01 | locus YLR370C, strain arc18, stronger effect = lower value 0.981 | locus YLR384C, strain iki3, stronger effect = lower value 0.972 | locus YML120C, strain ndi1, stronger effect = lower value 0.983 | locus YMR058W, strain fet3, stronger effect = lower value 0.981 | locus YMR125W, strain sto1, stronger effect = lower value 0.979 | locus YMR129W, stronger effect = lower value 0.991 | locus YMR205C, strain PFK2, stronger effect = lower value 0.958 | locus YMR231W, strain pep5, stronger effect = lower value 0.984 | locus YNL071W, strain lat1, stronger effect = lower value 0.993 | locus YNL183C, strain NPR1, stronger effect = lower value 0.958 | locus YNL209W, strain ssb2, stronger effect = lower value 0.948 | locus YNL248C, strain rpa49, stronger effect = lower value 0.974 | locus YNL322C, strain KRE1 (second series), stronger effect = lower value 0.978 | locus YNR049C, strain mso1, stronger effect = lower value 0.969 | locus YOR001W, strain rrp6, stronger effect = lower value 0.972 | locus YOR070C, strain gyp1, stronger effect = lower value 0.989 | locus YOR080W, strain dia2, stronger effect = lower value 0.973 | locus YOR083W, strain WHI5, stronger effect = lower value 0.981 | locus YOR106W, strain vam3, stronger effect = lower value 0.972 | locus YOR231W, strain MKK1, stronger effect = lower value 1.01 | locus YOR265W, strain rbl2, stronger effect = lower value 0.98 | locus YOR270C, strain vph1, stronger effect = lower value 1.01 | locus YOR290C, strain snf2, stronger effect = lower value 0.974 | locus YPL051W, strain arl3, stronger effect = lower value 0.994 | locus YPL078C, strain atp4, stronger effect = lower value 0.984 | locus YPL106C, strain sse1, stronger effect = lower value 0.924 | locus YPL240C, strain hsp82, stronger effect = lower value 0.976 | locus YPL256C, strain CLN2, stronger effect = lower value 0.992

NC(=O)CNCCC(c1ccccc1)c1ccccc1
inactive: [1] 0.962 | [2] 0.987 | [3] 0.965 | [4] 0.969 | locus YGR078C, strain PAC10, stronger effect = lower value 0.993 | [5] 0.895 | [6] 1.04 | [7] 0.993 | [8] 1.01 | [9] 0.991 | [10] 1.03 | [11] 0.984
